# Measurements from the supplement of paper PMC4166925.
# ± gives the standard deviation of the averaged measurements. In all, about 33,000 sequences were measured (“E-score (dimensionless, -0.5 to 0.5)”: median about -0.046, highest 2% from about 0.36 on). This is one part of a sample in which the highest values are shown more often than they occur.
# Test system: T1, SpTbr T-box DNA-binding domain (GST fusion)
# T1 sequence: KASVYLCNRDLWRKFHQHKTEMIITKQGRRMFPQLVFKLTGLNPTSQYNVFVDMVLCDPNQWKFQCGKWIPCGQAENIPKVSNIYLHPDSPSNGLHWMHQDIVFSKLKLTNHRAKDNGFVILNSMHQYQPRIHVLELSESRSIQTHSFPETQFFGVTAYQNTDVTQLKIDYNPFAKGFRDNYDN
# Test: PBM E-score of 8-mer (E-score (dimensionless, -0.5 to 0.5)); Tbr is Tbrain of the sea star Patiria miniata (Pm) or the sea urchin Strongylocentrotus purpuratus (Sp); higher = stronger binding preference
# Details: the construct has about 5 more residues each side
# In short: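 GST-fused Tbr T-box DNA-binding domains (the whole T-box plus about five flanking residues) were expressed in BL21 E. coli at 20 °C and purified by glutathione affinity chromatography. Universal Agilent oligonucleotide arrays were made double-stranded by primer extension, incubated with 200 nM protein in PBS (pH 7.5), then scanned and quantified. Every ungapped 8-mer was scored from probe intensities. The Universal PBM Analysis Suite gave each word an enrichment E-score, averaged over duplicate arrays.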
row,Sequence,PBM E-score of 8-mer
1,CACAAACC,-0.19 ± 0.028
2,AGGTGATA,0.428 ± 0.015
3,AAACACCA,0.238 ± 0.027
4,CAATACTG,-0.127 ± 0.0078
5,ACTTAGAG,-0.0957 ± 0.015
6,ACGCCTCT,0.30412 ± 0.00015
7,AGCGCCTC,0.268 ± 0.0083
8,ATTCGCGA,0.392 ± 0.02
9,AGGTTGAT,-0.0456 ± 0.014
10,CTATGAGC,-0.1 ± 0.02
11,CAAGCACC,0.0313 ± 0.011
12,ACGCGCGC,0.189 ± 0.056
13,CGGACAAA,-0.0576 ± 0.039
14,CCAGCACC,0.216 ± 0.04
15,GTACTATA,-0.112 ± 0.079
16,AAATGTGG,0.114 ± 0.01
17,AATCGCAT,0.113 ± 0.0034
18,AGGTGTCC,0.428 ± 0.0068
19,CGTAGTGC,-0.0779 ± 0.017
20,ACTGCGAT,0.117 ± 0.0014
21,GCACACAC,0.294 ± 0.035
22,CATGCGCC,-0.226 ± 0.0069
23,CGCACAGC,0.122 ± 0.012
24,AAGAATTC,-0.22 ± 0.027
25,CATCGCGA,0.197 ± 0.0055

row,Sequence,PBM E-score of 8-mer
1,AGTGCGTA,0.0849 ± 0.013
2,CGGTGTAG,0.17 ± 0.083
3,TACGACTA,-0.13 ± 0.016
4,GTGTTAAC,0.4543 ± 0.0026
5,AATAGATG,0.0328 ± 0.094
6,GGTTAGCA,0.257 ± 0.034
7,AACACCTC,0.481 ± 0.0063
8,ACGCCACT,0.285 ± 0.013
9,GACCTCCC,-0.159 ± 0.12
10,ACTTCAAT,-0.0527 ± 0.032
11,TATGCGAA,0.131 ± 0.068
12,ACTGGGCT,-0.25 ± 0.058
13,AACCTTGG,-0.0793 ± 0.032
14,GTCGCCCA,0.198 ± 0.0069
15,GACTCGAC,-0.0494 ± 0.0017
16,CGTGCCAA,0.306 ± 0.03
17,CATTCACC,-0.0478 ± 0.011
18,AGACACCC,0.156 ± 0.041
19,TTCGCCAA,0.124 ± 0.054
20,CAACACCC,0.433 ± 0.012
21,ATCAGGTA,-0.128 ± 0.008
22,GACCTCGA,-0.0589 ± 0.014
23,CAGGGATC,-0.17 ± 0.046
24,AGATATTC,-0.243 ± 0.033
25,CTGGCACA,0.1856 ± 0.00035

row,Sequence,PBM E-score of 8-mer
1,GACACCGC,0.244 ± 0.061
2,TAATATTA,-0.13 ± 0.033
3,AATAGGTC,-0.154 ± 0.017
4,GAAGCCTA,-0.182 ± 0.037
5,ATACTAGA,-0.222 ± 0.11
6,AGTGTTGA,0.351 ± 0.006
7,GCGAGAAC,0.393 ± 0.0087
8,GATTCACA,0.392 ± 0.0093
9,GACGTGCA,0.0705 ± 0.07
10,AAGCTTAC,-0.128 ± 0.056
11,ACGTTCAC,0.369 ± 0.0053
12,GGGTGTAA,0.386 ± 0.0076
13,GGGCGTCA,0.376 ± 0.017
14,AGGCCCGC,-0.15 ± 0.036
15,GATGAGGC,-0.112 ± 0.027
16,TCCTATCA,-0.0124 ± 0.0011
17,AGGTGATC,0.116 ± 0.085
18,TCACCCGA,0.0108 ± 0.15
19,GAGTATGA,-0.047 ± 0.066
20,AATCTCTA,-0.14 ± 0.0019
21,GTTGTGAA,0.4 ± 0.015
22,ATGCCAAC,0.124 ± 0.0029
23,CACCTTCC,0.401 ± 0.014
24,GATCTCAA,0.0536 ± 0.028
25,ATGATGGA,-0.179 ± 0.029

row,Sequence,PBM E-score of 8-mer
1,AGTAACAC,0.3552 ± 0.0029
2,GTAGCGCA,-0.148 ± 0.091
3,CCTCAGAC,-0.204 ± 0.031
4,CCACACTA,0.279 ± 0.029
5,TGCGACAA,0.271 ± 0.022
6,CCGTGCCC,-0.244 ± 0.013
7,CACTGAGC,0.00197 ± 0.0073
8,CCGTGTCA,0.176 ± 0.013
9,AAACCTGT,0.0331 ± 0.12
10,CCACTATC,0.129 ± 0.028
11,CATTCGCA,0.384 ± 0.0068
12,GGTACCAA,-0.0861 ± 0.086
13,ACGTGGGG,-0.127 ± 0.012
14,CAACCCTG,0.014 ± 0.024
15,AGTGTTCC,0.0182 ± 0.013
16,CTCACGCA,0.375 ± 0.022
17,GCCCACTA,-0.0422 ± 0.07
18,ACTTGATA,0.108 ± 0.039
19,TCATTACA,-0.0133 ± 0.029
20,CAGGTCGC,0.225 ± 0.038
21,CAAGTGGG,0.265 ± 0.022
22,AAGACCTT,-0.259 ± 0.0063
23,ATCAGTGG,-0.149 ± 0.015
24,AGGTGGCG,0.401 ± 0.011
25,CCAGCGCG,0.0431 ± 0.073

row,Sequence,PBM E-score of 8-mer
1,TAAGGCTA,-0.149 ± 0.077
2,TCGCAAAA,0.132 ± 0.0091
3,TTGTGAAA,0.361 ± 0.04
4,CTGCGAAG,0.2479 ± 0.0022
5,AAGCTTAG,-0.108 ± 0.11
6,AGTAGGTG,0.3972 ± 0.0024
7,AATGTCAT,-0.162 ± 0.031
8,AATATCAT,-0.161 ± 0.0081
9,TAGGCGAA,0.0827 ± 0.01
10,CTGCGAAA,0.342 ± 0.036
11,GCTGACAC,0.386 ± 0.039
12,CCGTGTTA,0.158 ± 0.029
13,AGTTCACG,0.338 ± 0.049
14,CCAAGAGC,-0.28 ± 0.06
15,AAAAGTGG,0.118 ± 0.11
16,CACATTCA,0.21 ± 0.041
17,CCCATCGA,-0.2033 ± 0.0016
18,CCATACCG,-0.115 ± 0.017
19,ATGCAGAG,-0.18 ± 0.023
20,CTGTACCA,-0.0774 ± 0.055
21,AACGCCTC,0.35 ± 0.0088
22,CGTGTCGA,0.264 ± 0.013
23,CTAGGTGC,0.3603 ± 0.003
24,AGTGCTAG,0.265 ± 0.049
25,CAACACTA,0.264 ± 0.025

row,Sequence,PBM E-score of 8-mer
1,AGACGTAC,-0.0414 ± 0.071
2,AAGGGTGT,0.383 ± 0.015
3,GAGAATAC,-0.0812 ± 0.016
4,TACCTCTA,-0.164 ± 0.002
5,TAGATCCA,-0.288 ± 0.061
6,GTATGGCA,0.0595 ± 0.0057
7,CCTGTGCG,0.125 ± 0.025
8,AACACGTC,0.372 ± 0.009
9,CGTTCACA,0.418 ± 0.0069
10,GACCTTCA,-0.0627 ± 0.081
11,CCTACTAA,-0.0157 ± 0.06
12,GACACATA,0.359 ± 0.005
13,ACGACACC,0.419 ± 0.02
14,ACACACCG,0.224 ± 0.013
15,TATGTTAA,0.0661 ± 0.067
16,TACCTTGA,0.01 ± 0.065
17,AGCGTGAA,0.413 ± 0.018
18,GTCGCACA,0.3754 ± 0.0036
19,CGAGGTGA,0.418 ± 0.01
20,AAACCTTA,-0.0223 ± 0.025
21,ATCACAGA,0.102 ± 0.074
22,GTTGTCAA,0.3671 ± 0.0033
23,CTTGACAA,0.323 ± 0.011
24,AATCGCGA,0.3847 ± 0.00013
25,CGTGTTAA,0.409 ± 0.0099

row,Sequence,PBM E-score of 8-mer
1,AAGACGAT,-0.0524 ± 0.029
2,CAGGTGTC,0.4679 ± 0.0019
3,AGCAACAC,0.376 ± 0.026
4,CCGTGAAA,0.245 ± 0.022
5,AAGTGCGA,0.483 ± 0.0069
6,ACACTGTA,0.172 ± 0.036
7,AAGCGTGA,0.415 ± 0.01
8,CGCTACAA,0.107 ± 0.069
9,CCACACAA,0.0877 ± 0.025
10,CACCTTGG,0.45 ± 0.005
11,CACACCCA,0.421 ± 0.02
12,ACTGGCCA,0.0049 ± 0.016
13,GCCGTTTA,0.0646 ± 0.08
14,ACCTATTC,0.0131 ± 0.033
15,ATCGTACC,-0.157 ± 0.03
16,ACACCCTG,0.415 ± 0.024
17,CGTGACAG,0.217 ± 0.019
18,GCACCTGA,0.386 ± 0.0077
19,AGACTGCG,0.0627 ± 0.0045
20,AAACGTGG,0.144 ± 0.0096
21,AAACCTCT,-0.292 ± 0.061
22,CTCAAAAG,-0.147 ± 0.012
23,GACTGTGC,-0.124 ± 0.033
24,ACACCTTG,0.4831 ± 0.0013
25,GATGTCCA,-0.22 ± 0.056

row,Sequence,PBM E-score of 8-mer
1,ACGTTCAG,-0.122 ± 0.029
2,CAGACAAA,-0.0589 ± 0.033
3,ATAGTGTA,0.0763 ± 0.038
4,AAGTGTGC,0.3891 ± 0.00091
5,AAAGTGCG,0.337 ± 0.006
6,GAGTGACA,0.343 ± 0.033
7,ATTAACAA,0.14 ± 0.023
8,CACCGCCG,0.151 ± 0.1
9,ATTTAAAT,-0.06656 ± 0.00039
10,GCGCCACA,0.223 ± 0.014
11,AGCAGGTC,-0.0223 ± 0.011
12,CGCACCCG,0.267 ± 0.054
13,GGTGTGAC,0.4822 ± 0.0041
14,ACGCCGGC,0.242 ± 0.0047
15,ACGTGACA,0.3127 ± 0.0018
16,CAGGTGAC,0.425 ± 0.013
17,GAATCTGC,-0.0922 ± 0.056
18,AAACACCC,0.1718 ± 0.0003
19,CGTGTGGA,0.306 ± 0.0073
20,ACGCGAAG,0.185 ± 0.027
21,CGCTAATA,0.135 ± 0.092
22,GCGTGTTA,0.302 ± 0.018
23,AGCACCTG,0.398 ± 0.0042
24,GGTGCCAA,0.447 ± 0.0064
25,CAGCGCAA,-0.0911 ± 0.0026

row,Sequence,PBM E-score of 8-mer
1,GCTAGAAC,0.0971 ± 0.024
2,GCGACACA,0.31 ± 0.0039
3,GACTTATA,0.0117 ± 0.031
4,GCGTGCGA,0.317 ± 0.025
5,CGTTTGGA,-0.0006 ± 0.068
6,AAGGTGAG,0.445 ± 0.014
7,AGTAGAAT,-0.219 ± 0.017
8,AGAGCAAT,-0.132 ± 0.0051
9,AAACGTGA,0.156 ± 0.0067
10,ATTCACTC,0.115 ± 0.056
11,CTGTAAAC,0.132 ± 0.0059
12,GCCTAAGC,-0.159 ± 0.006
13,CGCACCTA,0.43 ± 0.0064
14,CAAGGATA,-0.175 ± 0.043
15,GCTGAGAA,0.26 ± 0.048
16,TAACCGAA,-0.212 ± 0.034
17,GAACTTCA,-0.0825 ± 0.021
18,AAGGTGGG,0.242 ± 0.042
19,GCACGCGA,0.186 ± 0.025
20,GCTTTGCA,0.0233 ± 0.069
21,ATAACTCC,-0.147 ± 0.029
22,CGGTGACG,0.233 ± 0.02
23,CTGCCAAA,0.0249 ± 0.15
24,GCCGGATA,-0.321 ± 0.0046
